Assay results reported in PubChem BioAssay AID1159580 (chemical genetic matrix, 2015).
Out of some 5,500 compounds screened, about 2,000 (36%) were called active. Roughly 18% stayed inconclusive and do not appear here. No stated cut-off is given here; in the data, active means normalized growth mostly below about 0.91 (no sharp cut-off); inconclusive means no clear call, values can overlap the other calls; inactive means mostly above about 0.92. Some of the results follow.

Test: chemical genetic growth profiling, strain panel (AID 1159580);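 further: tested at 20 µM; growth read once vehicle control cultures reached saturation at 30 °C; 1 = growth at the plate median or of vehicle wells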
Settings: S. cerevisiae deletion strains, growth OD
[1] = locus YAR019C, strain CDC15, stronger effect = lower value
[2] = locus YBL105C, strain PKC1, stronger effect = lower value
[3] = locus YBR135W, strain CKS1, stronger effect = lower value
[4] = locus YBR136W, strain MEC1, stronger effect = lower value
[5] = locus YBR160W, strain CDC28, stronger effect = lower value
[6] = locus YDL017W, strain CDC7, stronger effect = lower value
[7] = locus YDL028C, strain MPS1, stronger effect = lower value
[8] = locus YDL101C, strain DUN1, stronger effect = lower value
[9] = locus YDL108W, strain KIN28, stronger effect = lower value
[10] = locus YDL132W, strain cdc53, stronger effect = lower value
[11] = locus YDL214C, strain PRR2, stronger effect = lower value
[12] = locus YDR052C, strain DBF4, stronger effect = lower value
[13] = locus YDR054C, strain cdc34, stronger effect = lower value
[14] = locus YDR226W, strain ADK1, stronger effect = lower value
[15] = locus YDR477W, strain SNF1, stronger effect = lower value
[16] = locus YER123W, strain YCK3, stronger effect = lower value
[17] = locus YER133W, strain GLC7, stronger effect = lower value
[18] = locus YFL009W, strain cdc4, stronger effect = lower value
[19] = locus YFL029C, strain CAK1, stronger effect = lower value
[20] = locus YFR003C, strain YPI1, stronger effect = lower value
[21] = locus YFR019W, strain FAB1, stronger effect = lower value
[22] = locus YFR028C, strain CDC14, stronger effect = lower value
[23] = locus YGR040W, strain KSS1, stronger effect = lower value
[24] = locus YGR052W, strain FMP48, stronger effect = lower value
[25] = locus YGR092W, strain DBF2, stronger effect = lower value
[26] = locus YHR030C, strain SLT2, stronger effect = lower value
[27] = locus YHR079C, strain IRE1, stronger effect = lower value
[28] = locus YHR082C, strain KSP1, stronger effect = lower value
[29] = locus YHR205W, strain SCH9, stronger effect = lower value
[30] = locus YIL147C, strain SLN1, stronger effect = lower value
[31] = locus YJL095W, strain BCK1, stronger effect = lower value
[32] = locus YJL128C, strain PBS2, stronger effect = lower value
[33] = locus YJL157C, strain FAR1, stronger effect = lower value
[34] = locus YJR016C, strain ILV3, stronger effect = lower value
[35] = locus YJR066W, strain TOR1 (second series), stronger effect = lower value
[36] = locus YJR066W, strain TOR1, stronger effect = lower value
[37] = locus YKL048C, strain ELM1, stronger effect = lower value
[38] = locus YKL067W, strain YNK1, stronger effect = lower value
[39] = locus YKL101W, strain HSL1, stronger effect = lower value
[40] = locus YKL193C, strain SDS22, stronger effect = lower value
[41] = locus YKL203C, strain TOR2, stronger effect = lower value
[42] = locus YLR113W, strain HOG1, stronger effect = lower value
[43] = locus YLR133W, strain CKI1, stronger effect = lower value
[44] = locus YLR403W, strain SFP1, stronger effect = lower value
[45] = locus YML070W, strain DAK1, stronger effect = lower value
[46] = locus YMR001C, strain CDC5, stronger effect = lower value
[47] = locus YMR205C, strain PFK2 (second series), stronger effect = lower value
[48] = locus YMR277W, strain FCP1, stronger effect = lower value
[49] = locus YNL006W, strain LST8, stronger effect = lower value
[50] = locus YNL020C, strain ARK1, stronger effect = lower value
[51] = locus YNL161W, strain CBK1, stronger effect = lower value
[52] = locus YNL183C, strain NPR1, stronger effect = lower value
[53] = locus YNL207W, strain RIO2, stronger effect = lower value
[54] = locus YNL222W, strain SSU72, stronger effect = lower value
[55] = locus YNL307C, strain MCK1 (second series), stronger effect = lower value
[56] = locus YOL078W, strain AVO1, stronger effect = lower value
[57] = locus YOL136C, strain PFK27, stronger effect = lower value
[58] = locus YOR061W, strain CKA2, stronger effect = lower value
[59] = locus YOR119C, strain RIO1, stronger effect = lower value
[60] = locus YOR231W, strain MKK1, stronger effect = lower value
[61] = locus YOR329C, strain SCD5, stronger effect = lower value
[62] = locus YPL031C, strain PHO85, stronger effect = lower value
[63] = locus YPL153C, strain RAD53, stronger effect = lower value
[64] = locus YPL204W, strain HRR25, stronger effect = lower value
[65] = locus YPL209C, strain IPL1, stronger effect = lower value
[66] = locus YPL256C, strain CLN2, stronger effect = lower value
[67] = locus YPR025C, strain CCL1, stronger effect = lower value
[68] = locus YPR106W, strain ISR1, stronger effect = lower value
[69] = locus YPR111W, strain DBF20, stronger effect = lower value
[70] = strain NNK1, stronger effect = lower value
[71] = strain TSCII, stronger effect = lower value
[72] = locus YGR078C, strain PAC10, stronger effect = lower value
[73] = locus YNL322C, strain KRE1, stronger effect = lower value

Measured: normalized growth

COc1cc(N=Cc2cc(Cl)cc(Cl)c2OS(=O)(=O)c2ccc(C)cc2)c(OC)cc1Cl
inactive: [1] 0.935 | [2] 0.948 | [3] 0.943 | [4] 0.944 | [5] 0.927 | [6] 0.957 | [7] 0.921 | [8] 0.951 | [9] 0.936 | [10] 0.942 | [11] 0.891 | [12] 0.958 | [13] 0.947 | [14] 0.946 | [15] 0.914 | [16] 0.896 | [17] 0.929 | [18] 0.926 | [19] 0.932 | [20] 0.952 | [21] 0.955 | [22] 0.919 | [23] 0.918 | [24] 0.917 | [25] 0.849 | [27] 0.794 | [28] 0.829 | [29] 0.846 | [30] 0.949 | [31] 0.903 | [32] 0.884 | [33] 0.928 | [34] 0.963 | [35] 0.943 | [36] 0.805 | [37] 0.939 | [38] 0.897 | [39] 0.902 | [40] 0.946 | [41] 0.991 | [43] 0.906 | [44] 0.911 | [45] 0.902 | [46] 0.934 | [47] 0.923 | [48] 0.922 | [49] 0.955 | [50] 0.903 | [51] 0.95 | [52] 0.941 | [53] 0.952 | [54] 0.92 | [55] 0.921 | [56] 0.94 | [57] 0.881 | [58] 0.945 | [59] 0.924 | [60] 0.845 | [61] 0.958 | [62] 0.926 | [63] 0.911 | [64] 0.906 | [65] 0.947 | [67] 0.948 | [68] 0.942 | [69] 0.901 | [70] 0.943 | [71] 0.935
active: [26] 0.651 | [42] 0.85 | [66] 0.86

COc1cc(C(=O)Oc2c(Cl)cc(Cl)cc2C=Nc2cccc(C(F)(F)F)c2)cc(OC)c1OC
active: [11] 0.627 | [15] 0.589 | [16] 0.422 | [17] 0.585 | [21] 0.702 | [23] 0.636 | [24] 0.556 | [25] 0.308 | [26] 0.363 | [27] 0.388 | [28] 0.484 | [29] 0.465 | [31] 0.421 | [33] 0.617 | [36] 0.368 | [37] 0.78 | [38] 0.605 | [39] 0.648 | [41] 0.693 | [42] 0.488 | [43] 0.626 | [44] 0.473 | [45] 0.583 | [47] 0.656 | [50] 0.594 | [52] 0.497 | [55] 0.555 | [57] 0.548 | [58] 0.576 | [59] 0.597 | [60] 0.465 | [62] 0.574 | [63] 0.578 | [64] 0.562 | [66] 0.443
inactive: [1] 0.977 | [2] 0.976 | [3] 0.971 | [4] 0.973 | [5] 0.968 | [6] 0.974 | [7] 0.962 | [8] 0.986 | [9] 0.966 | [10] 0.963 | [12] 0.983 | [13] 0.959 | [14] 0.965 | [18] 0.957 | [19] 0.978 | [20] 0.972 | [22] 0.951 | [30] 0.972 | [32] 0.917 | [34] 0.986 | [35] 0.775 | [40] 0.971 | [46] 0.975 | [48] 0.97 | [49] 0.981 | [51] 0.977 | [53] 0.982 | [54] 0.969 | [56] 0.969 | [61] 0.978 | [65] 0.976 | [67] 0.966 | [68] 0.965 | [69] 0.931 | [70] 0.98 | [71] 0.967

CCN(CC)CCCCCCCCOC(=O)c1cc(OC)c(OC)c(OC)c1
inactive: locus YAL040C, strain CLN3, stronger effect = lower value 1.01 | locus YDR363W, strain ESC2, stronger effect = lower value 1.01 | locus YER002W, strain NOP16, stronger effect = lower value 0.999 | [72] 1.01 | locus YNL175C, strain NOP13, stronger effect = lower value 1.01 | locus YNL197C, strain WHI3, stronger effect = lower value 1.02 | locus YNL224C, strain SQS1, stronger effect = lower value 0.985 | [73] 0.992 | locus YOR083W, strain WHI5 (second series), stronger effect = lower value 1.03

COC(=O)c1ccc([N+](=O)[O-])cc1Cl
inactive: locus YAL013W, strain DEP1, stronger effect = lower value 0.991 | locus YBR229C, strain ROT2, stronger effect = lower value 0.998 | locus YCL061C, strain MRC1, stronger effect = lower value 1 | [8] 0.989 | locus YDL134C, strain PPH21, stronger effect = lower value 0.983 | locus YDR150W, strain NUM1, stronger effect = lower value 0.923 | locus YEL061C, strain CIN8, stronger effect = lower value 0.988 | [72] 0.993 | [26] 0.989 | locus YHR087W, strain rtc3, stronger effect = lower value 1.01 | locus YJL187C, strain SWE1, stronger effect = lower value 0.991 | locus YJR043C, strain POL32, stronger effect = lower value 1.02 | locus YJR075W, strain HOC1, stronger effect = lower value 0.996 | locus YLR039C, strain RIC1, stronger effect = lower value 0.983 | locus YLR058C, strain SHM2 (second series), stronger effect = lower value 0.983 | locus YLR085C, strain ARP6, stronger effect = lower value 0.881 | locus YLR262C, strain YPT6, stronger effect = lower value 1 | locus YML094W, strain GIM5, stronger effect = lower value 0.964 | locus YMR219W, strain ESC1, stronger effect = lower value 0.992 | locus YMR263W, strain SAP30, stronger effect = lower value 0.992 | locus YMR307W, strain GAS1, stronger effect = lower value 1.05 | locus YNL128W, strain TEP1, stronger effect = lower value 0.985 | locus YNL153C, strain GIM3, stronger effect = lower value 1.01 | locus YNL298W, strain CLA4 (second series), stronger effect = lower value 0.97 | [73] 1 | locus YNR030W, strain Alg12, stronger effect = lower value 1.01 | locus YOL006C, strain TOP1, stronger effect = lower value 0.756 | locus YPL055C, strain LGE1, stronger effect = lower value 0.95 | locus YPL241C, strain CIN2, stronger effect = lower value 0.992 | locus YPR135W, strain CTF4, stronger effect = lower value 1.03
